The nature of assay [1]: qHTS profiling for inhibitors of Plasmodium falciparum (3D7) proliferation (AID 743322).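 Also: infected erythrocytes exposed to compound for 72 h before lysis; 100% = DMSO vehicle wells and 0% = 0.29 µM artemisinin.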 The note with it: P. falciparum 3D7 proliferation; at 28.7 µM (top of the series). The gist of the method:
(§1)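 Parasite DNA was quantified by SYBR Green I fluorescence (ex 485, em 535 nm) after overnight lysis in saponin/Triton buffer at room temperature. Cultures at 0.3% parasitemia and 2.5% hematocrit were first exposed to compound for 72 h at 37 C; signals were normalised to artemisinin (0.29 uM) and vehicle wells.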

Assay [2] in a line: qHTS profiling for inhibitors of Plasmodium falciparum (DD2) proliferation (AID 743323). To be noted: lower = more inhibition; at 28.7 µM (top of the series). The gist of the method:
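Parasite DNA quantified by SYBR Green fluorescence (ex 485, em 535 nm) after saponin/Triton lysis and overnight dark incubation. Cultures: 0.3% parasitemia, 2.5% hematocrit, 72 h, 37 C; data scaled between DMSO and 0.29 uM artemisinin.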

Assay [3] is described as follows: qHTS profiling for inhibitors of Plasmodium falciparum (HB3) proliferation (AID 743324).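 Also: 100% = DMSO vehicle wells and 0% = artemisinin-treated control wells.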 To be noted: Plasmodium falciparum HB3 blood-stage proliferation; at 28.7 µM (top of the series). The gist of the method: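 SYBR Green fluorescence (485 ex/535 em) of lysed cultures, incubated overnight at room temperature in the dark, quantifies parasite DNA. Infected erythrocytes at 0.3% parasitemia and 2.5% hematocrit were exposed 72 h; values normalized to DMSO and 0.29 uM artemisinin controls.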

The nature of assay [4]: qHTS profiling of the MIPE4 collection as inhibitors of Plasmodium falciparum (3D7) proliferation (AID 743344).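 Also: scaled between DMSO vehicle wells and 0.29 µM artemisinin as full inhibition.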 To be noted: P. falciparum 3D7 in erythrocytes, SYBR Green DNA fluorescence, 72 h; at 28.5 µM (top of the series) unless noted. The gist of the method: as §1
Assay [5] is described as follows: qHTS profiling of the MIPE4 collection as inhibitors of Plasmodium falciparum (DD2) proliferation (AID 743345). The note with it: P. falciparum Dd2 in erythrocytes, SYBR Green DNA, 72 h; at 28.5 µM (top of the series) unless noted. The gist of the method: as §1
The nature of assay [6]: qHTS profiling of the MIPE4 collection as inhibitors of Plasmodium falciparum (HB3) proliferation (AID 743347).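 Also: plate controls were DMSO vehicle wells for no effect and artemisinin wells for full effect.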 To be noted: P. falciparum HB3 in erythrocytes, SYBR Green DNA, 72 h; at 28.5 µM (top of the series) unless noted. The gist of the method: as §1
Assay [7] in a line: High-throughput drug toxicity screening in the BPDCN cell line Gen2.2 (AID 1224824).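 Also: cells exposed to compounds for 48 h before reading.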 To be noted: Gen2.2 BPDCN cells; at 45.8 µM (top of the series) unless noted. The gist of the method: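 Seed 500 exponentially growing Gen2.2 cells/well; add compounds by pin tool; incubate 48 h, 37 °C, 5% CO2; add CellTiter-Glo, 15 min RT; read luminescence. % activity vs DMSO (100%) and bortezomib (0%).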

Assay [8] is described as follows: High-throughput drug toxicity screening in the BPDCN cell line Cal-1 (AID 1224825). To be noted: Cal-1 BPDCN cell viability, qHTS; at 45.8 µM (top of the series) unless noted. The gist of the method: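 Viability of the BPDCN line Cal-1 is measured as ATP-based luminescence (CellTiter-Glo) following 48 h incubation with compounds. Percent activity uses DMSO-treated wells as 100% and 9.2 uM bortezomib as 0%.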

Assay [9] in a line: qHTS profiling of the MIPE4 collection as inhibitors of Plasmodium falciparum (DD2) proliferation (Rep 2) (AID 743346). To be noted: P. falciparum Dd2 in erythrocytes, SYBR Green DNA, 72 h; at 28.5 µM (top of the series) unless noted. The gist of the method:
as §1

SMILES strings stand for the structures.

Consider `O=C(Nc1cc(C(F)(F)F)cc(C(F)(F)F)c1)c1cc(Cl)ccc1O`, for which the remaining parasite growth % (stronger effect = lower value) in assay [1] was -1.15%. Further, the activity, percent of control in assay [2] worked out at 0.0029%. Also, the remaining proliferation (% of control), lower = more inhibition in assay [3] is -0.617%. This compound returned a parasite growth, % of DMSO control in [4] of 5.26%. Also, the parasite growth remaining, % of DMSO control (lower = more inhibition) in [5] was found to be 6.62%. The same compound came in with a growth, % of control in [6] of 5.57%. The cell viability, % of control (lower = more cytotoxic) in assay [7] turned out to be 7.43%. In [8], the viability (% of control) is 2.38%.

`N#Cc1c(O)c2c(-c3ccc(-c4ccccc4O)cc3)csc2[nH]c1=O`: the remaining parasite growth % (stronger effect = lower value) in [1] is 93.3%. For the same compound, in assay [2], the activity, percent of control worked out at 96%. This compound came in with a parasite growth, % of DMSO control in [4] of 70.3%. For the same compound, in assay [5], the parasite growth remaining, % of DMSO control (lower = more inhibition) is 94.8%. In [9], the parasite growth, % of control (lower = inhibition) was 47.7%. Besides, in assay [7], the cell viability, % of control (lower = more cytotoxic) worked out at 185%. Further, the viability (% of control) in assay [8] came out at 108%.

Consider `Cc1ccc(S(=O)(=O)Nc2cc(Cl)ccc2C(=O)Nc2nc(-c3ccccc3)cs2)cc1`, for which the remaining parasite growth % (stronger effect = lower value) in [1] was 11.7%. In addition, the activity, percent of control in assay [2] stood at 6.55%. Also, in assay [4], the parasite growth, % of DMSO control is 64.3%. Further, in assay [5], the parasite growth remaining, % of DMSO control (lower = more inhibition) came to 16.4%. The growth, % of control in [6] turned out to be 49.7%. Moreover, the cell viability, % of control (lower = more cytotoxic) in assay [7] was determined as 172%. For the same compound, in [8], the viability (% of control) is 96.8%.

Regarding `O=C(C=Cc1cccnc1)NCCCCC1CCN(C(=O)c2ccccc2)CC1`, in assay [2], the activity, percent of control came to 85.9%. Also, the remaining proliferation (% of control), lower = more inhibition in assay [3] was determined as 46.3%. In assay [4], this compound yielded a parasite growth, % of DMSO control of 50.2%. In addition, the parasite growth remaining, % of DMSO control (lower = more inhibition) in assay [5] worked out at 93.7%. Moreover, the parasite growth, % of control (lower = inhibition) in assay [9] is 51%. In assay [6], the growth, % of control was 42%. For the same compound, the cell viability, % of control (lower = more cytotoxic) in [7] stood at 48%. The viability (% of control) in [8] was 4.19%.

Regarding `O=C(C=Cc1c(C(=O)O)[nH]c2cc(Cl)cc(Cl)c12)Nc1ccccc1`, the activity, percent of control in assay [2] was determined as 103%. Also, the remaining proliferation (% of control), lower = more inhibition in [3] worked out at 99.1%. Also, the parasite growth, % of DMSO control in assay [4] came to 157%. The parasite growth remaining, % of DMSO control (lower = more inhibition) in assay [5] turned out to be 107%. In [9], the parasite growth, % of control (lower = inhibition) stood at 159%. Moreover, the growth, % of control in [6] stood at 188%. In assay [7], the cell viability, % of control (lower = more cytotoxic) came to 115%. In assay [8], the viability (% of control) was 98.9%.

In the case of `CC(C)(C)OC(=O)Nc1ccc(-c2cc(C(=O)NCCCCCCC(=O)NO)no2)cc1`, the activity, percent of control in assay [2] was -0.213%. Further, the remaining proliferation (% of control), lower = more inhibition in assay [3] is 0.579%. Moreover, the parasite growth, % of DMSO control in assay [4] worked out at 4.81%. The parasite growth remaining, % of DMSO control (lower = more inhibition) in assay [5] was determined as 6.42%. Also, in [9], the parasite growth, % of control (lower = inhibition) was 12.7%. In assay [6], this compound gave a growth, % of control of 3.96%. In addition, the cell viability, % of control (lower = more cytotoxic) in [7] is 4.96%. In assay [8], the viability (% of control) was found to be 3.94%.

With `O=C(c1ccc(Nc2nccc(-c3cc4ccccc4s3)n2)cc1)N1CCC(N2CCCC2)CC1`, the activity, percent of control in assay [2] was -0.895%. The compound also came in with a parasite growth, % of DMSO control in assay [4] of 4.58%. For the same compound, the parasite growth remaining, % of DMSO control (lower = more inhibition) in [5] came out at 6.27%. For the same compound, the parasite growth, % of control (lower = inhibition) in assay [9] amounted to 18.7%. This compound also registered a growth, % of control in assay [6] of 4.99%. The cell viability, % of control (lower = more cytotoxic) in assay [7] turned out to be 11.5%. In addition, the viability (% of control) in assay [8] came to 3.16%.

`Cc1cnc(Nc2ccc(F)cc2Cl)nc1-c1c[nH]c(C(=O)N[C@H](CO)c2cccc(Cl)c2)c1`: in assay [2], the activity, percent of control worked out at 17.2%. In addition, in assay [3], the remaining proliferation (% of control), lower = more inhibition turned out to be 6.37%. The same compound gave a parasite growth, % of DMSO control in assay [4] of 7.48%. For the same compound, in assay [5], the parasite growth remaining, % of DMSO control (lower = more inhibition) was 8.92%. Further, the parasite growth, % of control (lower = inhibition) in [9] is 12.8%. Besides, the growth, % of control in assay [6] was 11.5%. The cell viability, % of control (lower = more cytotoxic) in [7] turned out to be 4.9%. Besides, the viability (% of control) in assay [8] came to 1.37%.

Turning to `CCOc1cc2ncc(C#N)c(Nc3ccc(F)c(Cl)c3)c2cc1NC(=O)C=CCN(C)C`, in [2], the activity, percent of control stood at 3.39%. In addition, the remaining proliferation (% of control), lower = more inhibition in [3] was determined as 0.199%. Moreover, in assay [4], the parasite growth, % of DMSO control came out at 8.27%. The parasite growth remaining, % of DMSO control (lower = more inhibition) in [5] is 7.41%. For the same compound, the parasite growth, % of control (lower = inhibition) in [9] amounted to 9.55%. Besides, the growth, % of control in [6] worked out at 4.45%. Moreover, the cell viability, % of control (lower = more cytotoxic) in assay [7] stood at 17.3%. For the same compound, in assay [8], the viability (% of control) is 9.88%.
